Pf Dd2 inh: inhibitors of Plasmodium falciparum Dd2 growth | actives 4.3% (n = 120,000) | AID 1347417 | Potency, µM (titrated, usually from 28.9 µM), hits mostly inhibitors | P. falciparum Dd2 growth, SYBR Green, 72 h; active = well fitted inhibition curve with a large enough effect; also: nearly all actives have a fitted effect of over 65% in size
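Readout: SYBR Green fluorescence, 485 nm excitation, 535 nm emission, after ~16 h lysis at 37C. Before that, Dd2-infected red cells (2.5% hematocrit) grew 72 h with compound, 29 uM top final concentration.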
Each line names hits and unclear results; the compound was inactive in the other large screens. Only a selection was taken, and hits are over-represented in it overall.

Cc1c(CCNC(=O)Cc2ccccc2)sc2nc(-c3ccc(F)cc3)nn12	none
Cc1ccc(CN2CCCOCCNC(=O)[C@@H]3CCCC[C@@H]32)s1	Pf Dd2 inh 5.01µM
COc1ccc(-c2noc(C(=O)O)c2[C@@H](C)NC(=O)c2cccnc2)cc1	none
Cc1ccc(C(C)NC(=O)CNC23CC4CC(CC(C4)C2)C3)cc1 (centres undefined)	Pf Dd2 inh 6.31µM
O=C(C1CN(c2ccc(Cl)cc2)C(=O)N1)N1CCN(Cc2ccccc2)CC1 (centres undefined)	none
Cn1cc(-c2ccc(O)c(F)c2)c2nc(COc3ccc(Cl)cc3)cn2c1=O	Pf Dd2 inh 10µM
COc1ccc(C(=O)Nc2ccc(-c3nnc4n3CCCCC4)cc2)cc1OC	none
CCCc1noc(-c2cccn3c(CNC(=O)Cc4c[nH]c5ccccc45)nnc23)n1	none
CCOc1ccc(NC(=O)C2CCN(C(=O)c3ncn4c3COC(c3ccccc3)C4)CC2)cc1 (centres undefined)	none
CC(C)Oc1cccc(-c2nnc(CCC(=O)NC3CCCCC3)c(=O)[nH]2)c1	none
O=C(NC1CCCCC1)N1CCCC(c2nnc3n2CCNC3)C1 (centres undefined)	none
NCCC(=O)N1CCC(n2nccc2NC(=O)Nc2ccccc2Cl)CC1	none
COc1ccc(-c2cc([C@H]3CN4CC[C@H]3C[C@@H]4COC(=O)NC3CCCCC3)nc(C)n2)cc1	none
CC(C)CN(CC1CN(C(=O)COc2ccccc2)CCO1)C(=O)c1ccc(F)cc1 (centres undefined)	none
COc1ccc(N=C2S[C@H]3[C@H]([C@@H](O)[C@H](O)C[C@@H]3C(N)=O)N2CC2CCCCC2)cc1	none
COc1ccc(-c2nc3c(c(=O)[nH]2)CCN(C(=O)c2ccccc2)C3)cc1	none
COc1ccc(OCc2nc(C)c(CCO)c(=O)n2CC(=O)Nc2cccc(SC)c2)cc1	none
Cc1cccn2c(=O)c(C(=O)NCCc3ccc(Cl)cc3)cnc12	none
COc1ccc2c(c1)C1(CCN(S(=O)(=O)c3ccc(Cl)cc3)C1)C(=O)N2C (centres undefined)	none
CN1CC(=O)N(c2ccccc2)Cc2c(NC3CCCC3)ncnc21	none
O=C(NCc1ccc(F)cc1)c1cc(C2CC2)nc2onc(C3CCCN3)c12 (centres undefined)	none
O=C(c1cccs1)N1CC(c2noc(C3CCCN3CC3CC3)n2)C1 (centres undefined)	Pf Dd2 inh 4µM
CCC[C@H]1CN(Cc2nc(C)no2)C[C@@H]1NC(=O)CCS(C)(=O)=O	none
CNC(=O)[C@@H]1CNC[C@H]1C1CCN(C)CC1	none
Cc1cccc(O[C@H]2COCCN(Cc3nccn3C)C2)n1	Pf Dd2 inh 11µM
O=C(c1ccc(F)c(F)c1)N1CCC[C@H]1c1nc(-c2ccccc2)no1	none
Cn1c([C@H]2CCN(Cc3cccc(C#N)c3)C2)nc2ccccc21	Pf Dd2 inh 10µM
COC(=O)CNC(=O)c1nc(-c2ccsc2)c2cnccn12	none
Cc1nc(-c2ccc(F)cc2)cc([C@H]2CN3CC[C@H]2C[C@@H]3CNC(=O)Nc2cccc(C#N)c2)n1	none
Cc1nc(CCN)no1	none
Cc1cccc(O[C@H]2COCCN(C(=O)c3cc(C)nn3C)C2)n1	none
Cc1ccc(CN2CC[C@@H](CO)N(C)c3cccnc3C2)s1	none
Cc1ccc(CN2CCCCCNC(=O)[C@@H]3CCC[C@@H]32)s1	none
C=CCOc1ccccc1CN(CC)C(=O)C1CCN(c2ncccn2)CC1	none
Cc1ccc(C(=O)NC[C@H]2C[C@@H]3CCN2C[C@@H]3c2cc(-c3ccc(F)cc3)nn2C)cc1	none
COc1ccccc1-c1ccnc(N[C@H]2CO[C@H]3[C@@H]2OC[C@@H]3NS(C)(=O)=O)n1	Pf Dd2 inh 14.1µM
O=C(Nc1ccc(F)c(Cl)c1)C1CCN(C(=O)c2ccc(F)cc2)CC1	none
COc1ccc(C(=O)NC2CCN(c3cnn(CC4CC4)c(=O)c3)CC2)cc1OC	none
Cc1cccc(O[C@H]2COCCN(c3nc4ccccc4o3)C2)n1	none
FC(F)(F)Oc1ccc(CN2CCC3(CC2)CC(c2cccc(C(F)(F)F)c2)=NO3)cc1	none
CC1(C)N=C(c2ccccc2)C(=O)N1CC(=O)N1CCN(c2ccccc2)CC1	none
O=C(CCCc1ccccc1)Nc1cccc(-c2nnc3n2CCCC3)c1	Pf Dd2 inh 4.5µM
O=C(NCc1nnc2c(-c3nc(C4CC4)no3)cccn12)c1cc(Cl)ccc1F	none
CN1CCC([C@@H]2CN(S(=O)(=O)c3cccnc3)C[C@H]2C(N)=O)CC1	none
O=C1NC(C(=O)NCc2cccnc2Oc2ccccc2F)CO1 (centres undefined)	none
Cc1ncccc1C(=O)N1[C@H]2CC[C@@H]1c1cnc(-c3ccc(F)cc3)nc1C2	none
CN(C)C(=O)c1ccc(-c2nnc3ccc(NC(=O)C4CCC4)cn23)cc1	Pf Dd2 inh 3.98µM
O=C(Cc1ccc(F)cc1)NC1CCN(c2nc3ncccc3o2)CC1	none
CCCC(=O)N1CCC(N2C[C@H](O)C[C@H]2C(=O)NCc2cccc(OC)c2)CC1	none
Cn1cc(-c2ccccc2F)c2nc(COc3ccccc3)cn2c1=O	none
CNC(=O)[C@@H]1CN(C(=O)COc2ccc(Cl)cc2C)C[C@H]1CO	none
O=C(c1c(F)ccc(F)c1F)N1CCCC(c2nc(-c3ccncc3)ncc2-c2ccccc2)C1 (centres undefined)	none
O=C(c1ccc(-n2cnnn2)cc1O)N1CCCC(CCc2ccc(F)cc2)C1 (centres undefined)	Pf Dd2 inh 12.6µM
COC[C@@H]1CN(c2cnccn2)C[C@H]1C(=O)NCc1ccc(C)c(C)c1	none
COc1ccc(C(=O)NC2CCN(c3cc(C(F)(F)F)nc(C)n3)CC2)cc1	Pf Dd2 inh 14.1µM
CC(=O)NC[C@H]1C[C@@H]2CCN1C[C@@H]2c1cc(-c2ccc(F)cc2)nc(C)n1	none
COC(=O)[C@H](NC(=O)[C@@]1(O)C[C@@H](O)[C@H](O)[C@@H](NC(=O)Nc2ccc(C)cc2)C1)C(C)C	none
CC(C)N1CC2CCC(C1)N2Cc1ccc(-c2ccsc2)cc1	Pf Dd2 inh 11µM
CCCNC(=O)c1noc(-c2ccc(C#N)cc2)n1	none
COc1ccc2c(c1)C1(CCN(S(=O)(=O)c3cccc(F)c3)C1)C(=O)N2 (centres undefined)	none
C=CCN1CCN(C(=O)C2CCCN(S(C)(=O)=O)CCC(=O)NCC2)CC1 (centres undefined)	none
O=C(Nc1nnc(C2CC2)s1)C1CC(=O)N(c2n[nH]c3cccc(F)c23)C1 (centres undefined)	none
CCCn1ncc(CN2CCC(Cc3cccc(C(F)(F)F)c3)(C(=O)OCC)CC2)c1C	Pf Dd2 inh 13µM
Cc1nc(-c2ccco2)cc([C@H]2CN3CC[C@H]2C[C@@H]3CNS(=O)(=O)c2cccs2)n1	Pf Dd2 inh 7.08µM
Cc1cnccc1N1CCCN(C(=O)C2CCOc3ccccc3C2)CC1 (centres undefined)	none
Cc1ccc(-c2nc3ccccc3n3c(-c4ccccc4)c4c(=O)n(C)c(=O)n(C)c4c23)cc1	none
Cn1c(=O)c2c(-c3ccccc3Cl)n(Cc3ccc(Cl)cc3)cc2n(C)c1=O	none
O=C(NCCC1=CCCCC1)C1CC(=O)N(c2n[nH]c3ccccc23)C1 (centres undefined)	none
Cn1c(=O)c2c(-c3ccccc3Cl)n(-c3cc(Cl)ccc3O)cc2n(C)c1=O	Pf Dd2 inh 7.94µM
Cc1nn(C)c(C)c1CCC(=O)N1CCOCC1CC(=O)NC1CCCC1 (centres undefined)	none
CCn1c(=N)n(CCOc2ccc(Br)cc2)c2ccccc21	Pf Dd2 inh 5.01µM
CC(C)(C)CC(=O)N1CC[C@@H](CC(=O)O)[C@@H](CCN2CCOCC2)C1	none
COc1ccc2c(c1)C1(CCN(C(=O)COc3ccc(Cl)cc3)C1)C(=O)N2C (centres undefined)	Pf Dd2 inh 7.1µM
COc1ccccc1-c1ccnc(N[C@H]2CO[C@H]3[C@@H]2OC[C@@H]3NS(=O)(=O)c2cccs2)n1	none
